MARV entry inh = inhibitors of Marburg virus binding or entry into cells. hit rate 6.5% among 18,000. AID 720532. Potency, µM (doses to about 49.2 µM), inactives show at the top dose activity change, negative = inhibition, most hits filed as inhibitors. Marburg virus pseudotype entry/binding inhibition, cell-based
LASV entry inh = blocks Lassa virus binding or cell entry. Lassa virus pseudotyped entry inhibition, cell-based qHTS. Potency, µM (doses to about 49.2 µM), without a hit: at the highest dose activity change, negative = inhibition, actives largely listed as inhibitors. hit rate 4.1% among 18,000. AID 720533
* marks the source's active call; other numbers are inactive results; u = inconclusive; x = no result shown; ! = a repeat was not active; [ ] = another dose, or the depositor's remark. Hits are enriched below; roughly 8% of the tested compounds scored in any of these assays. Calls come from the whole dose curve; tested in HEK293 cells. % is set by controls: 0 for no effect and ±100 for the full control effect; potency is the fitted concentration of half-maximal effect.

SMILES	MARV entry inh	LASV entry inh
COc1cc(/C=C/C(=O)N2CCN(CC(=O)N3CCCC3)CC2)cc(OC)c1OC	12%	-12%
Clc1ccccc1CNCC1CCC(CNCc2ccccc2Cl)CC1 (stereo unspecified)	6.3µM*	20µM*
CCOC(=O)[C@@H]1CSCCS(=O)(=O)N1C(=O)[C@H](Cc1ccccc1)NC(=O)OC(C)(C)C	-12%	25%
O=C1Cc2c([nH]c3ccc(Br)cc23)-c2ccccc2N1	5%	-4%
C[C@H]1Cc2c(-c3ccccc3)nc3c(c2CO1)CN(C(=O)NCc1ccco1)CC3	9%[8.59 µM]	-25%[8.59 µM]
CCCCCCCCCCCCCCC(F)C(=O)O (stereo unspecified)	7%	-1%
CC1CC2(C)Oc3ccccc3C3OCC1(COC(=O)Nc1ccccc1)C(C)C32 (stereo unspecified)	-12%	u
CCc1noc(C)c1C(=O)N1CCOc2ccc(CN3CCCC(C(=O)c4cccnc4)C3)cc2C1 (stereo unspecified)	-2%	-3%
COC(=O)CC1C2(C)CC34OC5(C)O[C@@]6(C7/C(=C(/O)C(C)C)C(=O)OC(c8ccoc8)[C@]7(C)C(OC(C)=O)C(OC(C)=O)[C@]6(O5)[C@@]13C)C(OC(C)=O)[C@]4(O)C2OC(=O)C(C)C (stereo partly specified)	u	-2%
O=C(CS(=O)Cc1ccco1)NC/C=C\COc1cc(CN2CCCCC2)ccn1 (stereo unspecified)	u	-16%
COc1cc2c(c(OC)c1OC)-c1c(cc3c(c1OC)OCO3)CC(C)C(C)(O)C2OC(=O)c1ccccc1 (stereo unspecified)	13%	-16%
COc1ccc(CC2NCCc3cc(OC)c(OC)cc32)cc1OC (stereo unspecified)	-18%	2%
CCCCCCCCNC(C)C(O)c1ccc(SC(C)C)cc1 (stereo unspecified)	u	11µM*
Cc1c(C(=O)NCC2(N3CCOCC3)CCCCCC2)cnn1-c1nccc(-c2ccccc2F)n1	11µM*	-12%
C[C@H](C(=O)O)c1ccc2cc(O)ccc2c1	-5%	8%
Nc1ccc(O)c([N+](=O)[O-])c1	-16%[107 µM]	-15%[107 µM]
Clc1ccc2c(c1)N=C(N1CCNCC1)c1ccccc1N2	10µM*	u
C/C=C1\NC(=O)[C@H]2CSSCC/C=C/[C@H](CC(=O)N[C@H](C(C)C)C(=O)N2)OC(=O)C(C(C)C)NC1=O (stereo partly specified)	1.1µM*	3.2µM*
Cc1ncc(CO)c(CO)c1O	28µM*!	-7%
CN(Cc1ccon1)C(=O)c1cnn(-c2ncc3c(n2)-c2ccccc2CCC3)c1C1CC1	-26%	-9%
COCCOC(=O)C1=C(C)NC(C)=C(C(=O)OC(C)C)[C@@H]1c1cccc([N+](=O)[O-])c1	-26%	-23%
COc1cccc(CNC(=O)c2c(OC)cc(=O)n3c2CCN(C(=O)c2ccc(Cl)cc2)CC3)c1	3%	-9%
Oc1cc(-c2nc3ccccc3s2)cc2c1OCCN(Cc1cn[nH]c1-c1ccc(Cl)cc1)C2	-12%	-27%
Oc1ccc([C@@H]2CNCCc3c2cc(O)c(O)c3Cl)cc1	11%	-14%
CNCCC=C1c2ccccc2C=Cc2ccccc21	5µM*	u
SMILES	MARV entry inh	LASV entry inh
CCN1CCCC1CNC(=O)c1cnn(-c2nccc(-c3cc4ccccc4o3)n2)c1C1CC1 (stereo unspecified)	u	-18%
COC(=O)c1ccccc1-c1cc(C)cc2c1OC(CNC(=O)c1cc(C)on1)C2 (stereo unspecified)	u	-15%
C[C@H]1COc2cccc(F)c2S(=O)(=O)N1	22%	19%
COc1ccc(CC2c3cc(OC)c(OC)cc3CCN2C)cc1OC (stereo unspecified)	4%	-19%
Cn1cnc([N+](=O)[O-])c1Sc1ncnc2nc[nH]c12	10µM*!	u
COc1ccc(CN2CCC3(CCC(CNC(=O)c4ccco4)O3)CC2)c(OC)c1C (stereo unspecified)	u	-8%
CCN(Cc1ccncc1)Cc1ccc2c(c1)CN(C(=O)c1cccc(-n3nc(C)cc3C)c1)CCO2	u	-10%
CC1=CC(=O)c2c(O)cccc2C1=O	4µM*	3.2µM*
CC#CCN1C(=O)NC(c2ccccc2)C(C(=O)OC)=C1C (stereo unspecified)	u	8%[8.59 µM]
CCN1CCN(c2cc(-c3ccc(F)cc3)c3c(n2)CCCCCC3)CC1	7.9µM*	13µM*
C/C(=C\C[Si](C)(C)C)CC[C@H](O)C1=CCCCC1=O	-6%	-1%
Oc1ccc(Cl)cc1Sc1cc(Cl)ccc1O	u	13µM*
CCCOC(C(=O)OC1CCN(C)CC1)(c1ccccc1)c1ccccc1	6.3µM*	16µM*
COC(=O)C1=C(C(=O)OC)[C@@H]2Nc3ccccc3[C@@]23C[C@@H](C(=O)OC)N(C(=O)NC2CCCC2)C3=N1	-4%[8.59 µM]	1%[8.59 µM]
c1cc(-c2cnn3cc(-c4ccc(OCCN5CCCCC5)cc4)cnc23)ccn1	13µM*	41%
CC(C)[C@@]1(NC(=O)[C@H]2CC3c4cccc5[nH]cc(c45)C[C@H]3N(C)C2)O[C@@]2(O)C3CCCN3C(=O)[C@@H](Cc3ccccc3)N2C1=O (stereo partly specified)	8.9µM*	-16%
COc1cc(Nc2c(C#N)cnc3cc(OCCCN4CCN(C)CC4)c(OC)cc23)c(Cl)cc1Cl	7.1µM*	u
COc1cc(C2c3cc4c(cc3C(OC3OC5COC(C)O[C@@H]5C(O)C3O)C3COC(=O)C23)OCO4)cc(OC)c1O (stereo partly specified)	1.1µM*	u
CC(C)CC1C(=O)N(Cc2cn(CCC3OCCCO3)nn2)CCS(=O)(=O)N1Cc1ccc(-c2ccc(F)nc2)cc1 (stereo unspecified)	u	-9%
COC(=O)C1=C(C)NC(C)=C(C(=O)OCCNCc2ccccc2)C1c1cccc([N+](=O)[O-])c1 (stereo unspecified)	11µM*	u
Cc1cnc(C)c(-c2ccc3c(c2)CC(CNC(=O)Cc2c(C)[nH]c4ccccc24)O3)n1 (stereo unspecified)	-8%	-28%
C[C@@H]1CC[C@H]2[C@H](C)[C@H]3CC[C@@]4(O)[C@@H]5CC(=O)[C@H]6CC(=O)CC[C@]6(C)[C@H]5C[C@H]4[C@@H]3CN2C1	u	-17%
COc1cc(C(CC2=C(c3ccccc3)Cc3ccccc32)NC(=O)C(F)(F)F)cc(OC)c1OC (stereo unspecified)	8%[8.59 µM]	21%[8.59 µM]
CSc1ccc(CN2CCOc3ccc(CN4CCCCC4CO)cc3C2)cc1 (stereo unspecified)	u	-6%
C[C@@H](C(=O)OC1C[C@H]2CC[C@@H](C1)N2C)c1ccc(Br)cc1 (stereo partly specified)	u	-17%
COc1cccc(-c2cc(=O)c3cc(NC(=O)c4ccc(N(C)C)cc4)ccc3[nH]2)c1	4µM*	u
O=c1cc(-c2ccc(O)c(O)c2)oc2ccccc12	78%	33%

Source: PubChem (National Center for Advancing Translational Sciences (NCATS))
